# Compound activity as filed in PubChem BioAssay.
# Hits are enriched below; roughly 4.1% of the tested compounds scored in any of these assays.
# ABHD5 PLIN5 PPI: inhibitors of human ABHD5-perilipin-5 interaction; Q00G26+Q8WTS1; Split G. princeps luciferase complementation, luminescence, 4 h; inhibition, % at 4 µM; 360,000 compounds, 0.78% hits; AID 602281;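 active = inhibition above the mean inhibition across every tested compound plus 3 SD, cut at about 22% in these data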;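 note: 0% = DMSO only wells and the 100% control is not disclosed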
# PRMT1 FP inh: inhibitors of human PRMT1; recombinant PRMT1, activity-based probe fluorescence polarization; inhibition, % at 2.79 µM; 370,000 compounds, 1.3% hits;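 active = inhibition above about 21% made by adding two undisclosed values, limit read from the data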
# UHRF1 binding: blocks human UHRF1 binding to methylated DNA; UHRF1 binding to methylated oligo, TR-FRET; AID 687016; 370,000 compounds, 0.75% hits; inhibition, % at 4.4 µM; Q96T88; in the data active = inhibition above about 21%;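 note: UHRF1 SRA domain binding a hemimethylated CpG hairpin DNA probe; 0% = median of test compound wells and 100% = reference inhibitor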
# rCAG RNA binder: r(CAG) repeat RNA binding; TO-PRO-1 dye displacement fluorescence; inhibition, % at 3 µM; 370,000 compounds, 1.3% hits;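 active = inhibition above the plate cutoff, the mean of all test compounds on that plate plus 3 SD, cut at about 35% in these data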;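 note: 0% = DMSO alone and 100% = 100 µM mitoxantrone as full dye displacement; higher means more dye released from RNA so lower well fluorescence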
# LEDGF integ inh: blocks HIV-1 LEDGF/p75-dependent DNA integration; TR-FRET IN-LEDGF/p75 DNA integration, Eu/Cy5; inhibition, % at 3.7 µM; 370,000 compounds, 0.64% hits;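 active = inhibition above the screen-wide mean plus 3 SD, cut at about 13% in these data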;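 note: signal is the Cy5 over europium emission ratio at 671 and 618 nm; 0% = plate median of compound wells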
# MBD2 DNA inh: blocks human MBD2 binding to methylated DNA; Q9UBB5; TR-FRET, MBD2 binding to methylated oligonucleotide; inhibition, % at 4.4 µM; 370,000 compounds, 0.31% hits; in the data active = inhibition above about 13%
# rCAG binder conf: r(CAG) RNA repeat binding, confirmation; shares compounds with rCAG RNA binder; AID 652065; TO-PRO-1 dye displacement fluorescence; 4,300 compounds, 70% hits; inhibition, % at 3 µM;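 active = inhibition above a per-plate cutoff, the mean inhibition of sample wells plus 3 SD, cut at about 35% in these data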;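 note: loss of TO-PRO-1 fluorescence as compound displaces dye from 1x1 AA loop RNA; 0% = DMSO only wells and 100% = 100 µM mitoxantrone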
# DNA CAG counter: disrupts DNA CAG TO-PRO-1 complex, flagging rCAG hits. shares compounds with rCAG RNA binder. d(CAG) DNA oligo TO-PRO-1 dye displacement, fluorescence. inhibition, % at 3 µM. 4,300 compounds, 94% hits. AID 652068;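 active = inhibition above its plate's cutoff, the mean test-well inhibition plus 3 SD, cut at about 4.8% in these data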;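 note: 0% = DNA dye mix with DMSO and 100% = 100 µM mitoxantrone; hits displace the dye from DNA and so lower well fluorescence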
# Starred values were filed as active, the others as inactive; nt = no result shown.
SMILES,ABHD5 PLIN5 PPI,PRMT1 FP inh,UHRF1 binding,rCAG RNA binder,LEDGF integ inh,MBD2 DNA inh,rCAG binder conf,DNA CAG counter
CC(=O)Nc1ccc(S(=O)(=O)Nc2nc3ccccc3nc2Nc2ccc(O)c(C(=O)O)c2)cc1,-4,5,-2,46*,-1,-6,25,4
Cc1ccccc1NC(=O)O[C@H]1CC[C@@]23CCCN2C(=O)CCC[C@H]3[C@H]1C,nt,1,0,nt,2,5,nt,nt
O=C(OCc1cn(Cc2cccc(F)c2)nn1)N1CCOCC1,nt,0,7,2,-4,1,nt,nt
CCc1c(O)nc(SCC(=O)Nc2nc3ccccc3s2)n(-c2ccc(C)cc2)c1=O,3,-5,0,0,3,-2,nt,nt
Cc1ccc(C)c(NC(=S)NC(NC(=O)Cc2ccccc2)C(Cl)(Cl)Cl)c1 (configuration not stated),-5,-2,-3,2,-4,0,nt,nt
Cc1ccc2c(c1)c1ccc3c(c1n2C)C(=O)C=CC3=O,5,11,-8,51*,-1,-3,13,9.6*
O=C(Nc1ccc(C(F)(F)F)cc1)OC1CC2CC1[C@H]1CCCCN1[C@H]2Cc1ccccc1 (some centres not stated),nt,5,2,7,-2,5,nt,nt
C/C(=N\NC(=O)c1ccc(-c2ccccc2)cc1)C1C(=O)c2ccccc2C1=O,-1,-3,1,47*,-4,-3,83*,50*
CCOc1ccc(OCCn2c(=S)[nH]c3ccccc32)cc1,-3,5,0,1,2,-3,nt,nt
COc1cccc(-c2sc3ccc(OC)cc3c2C#CC2(O)CCCCC2)c1,-5,-1,11,12,0,-2,nt,nt
Cc1cccc(-n2c(O)c(C=Nc3ccccc3-c3n[nH]c(=S)[nH]c3=O)c3ccccc3c2=O)n1,-1,11,-4,46*,9,-8,44*,13*
COc1ccccc1NC(=O)c1ccccc1NS(=O)(=O)c1cccs1,-4,9,1,37*,-4,1,27,5.3*
Cc1ccc(NC(=S)NNC(=O)CSc2nc3sc4c(c3c(=O)n2-c2ccccc2)CCCC4)cc1,nt,-2,-2,52*,2,2,59*,22*
O=C(CSc1n[nH]c(-c2ccc(S(=O)(=O)N3CCCCC3)cc2)n1)Nc1nccs1,6,-1,1,39*,0,3,36*,9.0*
CCOC(=O)c1c(-c2ccc(F)cc2)csc1NC(=O)C1CC=CCC1C(=O)O (configuration not stated),-6,7,-2,34,-1,-6,nt,nt
O=C(OC1CC2CC1[C@H]1CCCCN1C2=O)N1CCN(c2ccccc2)CC1 (some centres not stated),-4,-1,0,4,-1,-1,nt,nt
CC1=Nc2ccccc2/C1=C/c1nc(-c2ccc(C)s2)oc1O,14,-4,0,46*,4,1,42*,22*
CC(C)(Oc1ccc(Cl)cc1)C(=O)NC1=NN(c2ccccc2)C(=O)C1,-1,-1,-6,74*,0,1,27,12*
CC(C)(C)S(=O)N1C[C@@H]2CC(=O)C(c3ccccc3)=C2[C@H]1CCO (some centres not stated),nt,-1,2,1,-4,-3,nt,nt
Clc1ccc(-n2cc(-c3ccc(Br)cc3)[n+]3c2CCCCC3)cc1,8,-5,-2,3,-2,-5,nt,nt
COCc1c(C(=O)N/N=C/c2ccncc2)nnn1-c1nonc1N,-2,2,1,-1,3,7,nt,nt
CCOC(=O)C1=CCN(S(=O)(=O)c2ccc(Cl)cc2)C1c1cccc(Br)c1 (configuration not stated),nt,-1,1,2,1,0,nt,nt
COc1ccc(NS(=O)(=O)c2cccc(C(=O)Nc3ccccc3C(=O)O)c2)cc1,0,-3,-4,66*,3,-4,52*,20*
CCN(CC)C(=O)[C@H]1C[C@@H]2[C@H](C[C@@H](c3ccccc3)[C@H]1C)N(c1ccc(F)cc1)C(=O)N2CCCOc1ccccc1,nt,-2,1,5,3,2,nt,nt
Cc1ccc(OCC(=O)Nc2nnc(S(=O)(=O)N3CCCCC3)s2)cc1,0,13,5,50*,0,6,41*,18*
SMILES,ABHD5 PLIN5 PPI,PRMT1 FP inh,UHRF1 binding,rCAG RNA binder,LEDGF integ inh,MBD2 DNA inh,rCAG binder conf,DNA CAG counter
Cc1ccc(C)c(S(=O)(=O)/N=C2\C=C(NS(=O)(=O)c3ccccc3)C(=O)c3ccccc32)c1,-11,6,-7,67*,9,-12,90*,69*
COc1cc(/C=C2\SC(=O)N(c3cccc(Cl)c3)C2=O)cc([N+](=O)[O-])c1O,-10,6,-2,37*,-1,-5,85*,44*
Cc1ccc(S(=O)(=O)Nc2ccc3cc([N+](=O)[O-])ccc3c2[N+](=O)[O-])cc1,-4,1,1,83*,2,0,82*,47*
CCc1nnc(NS(=O)(=O)c2ccc(N/C=C\C(=O)c3ccc4ccccc4c3)cc2)s1,-6,-1,-2,71*,0,3,86*,61*
Cc1cc(N2CCN(Cc3nc(-c4ccc(Cl)cc4)oc3C)CC2)cc(C)n1,19,6,3,7,-2,3,nt,nt
CCCCCCSc1ccc([C@H]2N[C@@](Cc3ccccc3)(C(=O)OC)[C@H]3C(=O)N(CC)C(=O)[C@@H]23)cc1,9,0,-2,0,-1,1,nt,nt
Cc1ccc2nc(N3C(=O)C(O)=C(C(=O)c4ccc(C)o4)C3c3cccc(O)c3)sc2c1 (configuration not stated),-13,4,-2,70*,-2,0,69*,33*
CCN(CC)c1ccc(-n2c(O)c(C=C3N=c4ccccc4=N3)sc2=S)cc1,-2,-1,0,4,1,4,nt,nt
COc1cc(NS(=O)(=O)c2ccc(Nc3nc(-c4ccccc4)cs3)cc2)nc(OC)n1,0,0,-1,87*,3,-3,83*,54*
COC(=O)[C@]12C[C@H](CC(=O)NCCCN3CCCC3=O)C(=O)N(Cc3cccc4ccccc34)C1=C[C@H](C1CCCC1)O[C@@H]2C,nt,-1,-1,4,2,0,nt,nt
O=C(c1cccc(F)c1)n1ccc2ccc(-c3ccc4ccn(Cc5ccccc5)c4c3)cc21,nt,3,-2,9,1,2,nt,nt
CCn1nc(NS(=O)(=O)c2ccc(NC(C)=O)cc2)c2cc3cccc(C)c3nc21,0,0,-4,39*,0,2,19,4
CC(C)(C)c1ccc(OCCSc2nc3ccccc3n2CC(=O)O)cc1,-10,0,-1,39*,5,0,43*,11*
COc1cc(C2C(C#N)=C(N)Oc3c2ccc2ccccc32)ccc1OCC(=O)Nc1cccc(C)c1 (configuration not stated),3,3,-2,53*,5,2,14,11*
O=C(NC1CCCCC1)C(c1ccc2ncccc2c1)N(Cc1ccc2c(c1)OCO2)C(=O)c1cccs1 (configuration not stated),-12,0,-3,-1,-1,-2,nt,nt
